# Assay results as given in PubChem BioAssay.
# Activity calls are given as the source filed them.
# What was measured:
# [1] = small molecules captured by biotinylated probe aFSTL3 – biochemical, small-molecule microarray, fluorescence 635/667, stem cell growth factor project, primary screen (AID 1064); conditions: higher = more signal;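 note: measures binding of the biotinylated anti-FSTL3 antibody to printed compounds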
# [2] = binders from COS7 lysate, DM2A8 probe, primary screen, torsin A project, cell lysate, small-molecule microarray, fluorescence 635/667 (AID 1065); conditions: higher = more signal, COS7 lysate expressing mutant human TOR1A
# [3] = small molecules captured by biotinylated probe aFGF2 – biochemical, small-molecule microarray, fluorescence 635/667, stem cell growth factor project, primary screen (AID 1067); conditions: higher = more signal;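 note: measures binding of biotinylated aFGF2 protein to printed compounds on slides; z-score merges feature fluorescence and signal-to-noise across triplicate slides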
# [4] = small molecules captured by biotinylated probe aFGF10 – biochemical, small-molecule microarray, fluorescence 635/667, stem cell growth factor project, primary screen (AID 1071); conditions: higher = more signal;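 note: score merges 667 nm spot intensity and signal to noise from triplicate slides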
# [5] = biological target: Neurogenic locus notch homolog protein 2 (Homo sapiens) (UniProt Q04721); test: small molecules binding Notch2 protein – biochemical, small-molecule microarray, 635 nm fluorescence, stem cell growth factors, primary screen (AID 1073); conditions: higher = more signal
# [6] = biological target: Pro-neuregulin-1, membrane-bound isoform (Homo sapiens) (UniProt Q02297); test: small molecules binding neuregulin-1 protein – biochemical, small-molecule microarray, fluorescence 635/667, psychiatric disease protein project, primary screen (AID 1075); conditions: NRG1 binding, 635 nm fluorescence, higher = more signal;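 note: score combines 667 nm spot fluorescence with signal to noise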
# [7] = test system: Neuregulin-1 EGF-like domain; test: small molecules binding NRG1 EGF domain – biochemical, small-molecule microarray, 635 nm fluorescence, primary screen (AID 1081); conditions: higher = more signal;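 note: binding of the protein to compounds printed on small-molecule microarray slides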
# [8] = FRG1 expression reporter modulators in myotubes – cell-based, C2C12 myotubes, firefly/Renilla luciferase, luminescence, FRG1 inhibition for FSHD, primary screen (AID 1084); conditions: FRG1 promoter luciferase, higher = more signal, called active from +8 up or from −8 down
# [9] = small molecules captured by biotinylated probe aFST – biochemical, small-molecule microarray, fluorescence 635/667, stem cell growth factor project, primary screen (AID 1086); conditions: higher = more signal;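 note: score merges 667 nm fluorescence with signal-to-noise of each printed compound spot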
# [10] = binders of probe aHhip on microarray, primary screen, stem cell growth factor project, biochemical, small-molecule microarray, fluorescence 635/667 (AID 1087); conditions: higher = more signal;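 note: score merges spot fluorescence at 667nm with spot signal to noise ratio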
# [11] = test system: PRMT1 (protein arginine N-methyltransferase 1); test: small molecules binding arginine methyltransferase PRMT1 – biochemical, small-molecule microarray, 635 nm fluorescence, primary screen (AID 1088); conditions: higher = more signal;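 note: binding of Prmt1 protein to compounds spotted on small-molecule microarray slides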
# [12] = growth effects on S. cerevisiae YJM789 – YJM789 clinical isolate, OD600, 24 h, basal, primary screen (AID 1089); conditions: higher = more signal, called active from +8 up or from −8 down;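 note: growth of clinical yeast isolate S. cerevisiae YJM 789 seeded 1000 cells per well; test concentration not given here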
# [13] = S. pombe growth modifiers, basal conditions – strain 972, OD600, 24 h, no modulator, primary screen (AID 1090);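 note: basal condition with compound alone and no growth modifier present; test concentration not given here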; conditions: S. pombe 972 growth, higher = more signal, called active from +8 up or from −8 down
# [14] = budding yeast growth modifiers under rapamycin – strain BY4716, OD600, 96 h, primary screen (AID 1091); note: test concentration not given here; conditions: S. cerevisiae BY4716 + rapamycin, higher = more signal, called active from +8 up or from −8 down
# [15] = biological target: Torsin-1A-interacting protein 2 (Homo sapiens) (UniProt Q8NFQ8); test: small molecules binding lysate-expressed LULL1 – cell lysate, human LULL1 lysate, 635/667 nm fluorescence, primary screen (AID 1092); conditions: small-molecule microarray, hLULL1 lysate binding, 635 nm fluorescence; higher = more signal;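 note: probe is lysate of COS7 cells overexpressing human LULL1; score merges per-feature 667 nm fluorescence with signal-to-noise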
# [16] = optical density change of DRC41 E. coli – strain DRC41, OD650, 24 h, E. coli filamentation project, primary screen (AID 1093);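 note: MC1000 strain lacking acrAB efflux and sulA so SOS filamentation is blocked; test concentration not given here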; conditions: E. coli DRC41 growth, higher = more signal, called active from +8 up or from −8 down
# [17] = probe aLefty2 binding to arrayed compounds – biochemical, biotinylated probe, 635/667 nm fluorescence, primary screen (AID 1094); conditions: small-molecule microarray, higher = more signal;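 note: score merges spot fluorescence near 667 nm with spot signal-to-noise ratio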
# [18] = test system: Noggin (protein binding on small-molecule microarray); test: small molecules binding Noggin protein – biochemical, 635/667 nm fluorescence, primary screen (AID 1095); conditions: 635 nm fluorescence, higher = more signal;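 note: score merges 667 nm feature fluorescence with signal to noise over triplicate slides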
# [19] = biological target: Neurogenic locus notch homolog protein 3 (Homo sapiens) (UniProt Q9UM47); test: small molecules binding NOTCH3 protein – biochemical, 635/667 nm fluorescence, primary screen (AID 1096); conditions: small-molecule microarray, 635 nm fluorescence, higher = more signal
# [20] = probe aEGFR binding to arrayed compounds – biochemical, biotinylated probe, 635/667 nm fluorescence, primary screen (AID 1097); conditions: small-molecule microarray, higher = more signal;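 note: probe is a biotinylated anti-EGFR antibody binding compounds printed on slides; score combines fluorescence near 667 nm and signal to noise of each spot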
# Neurogenic locus notch homolog protein 2 (Homo sapiens), sequence (Q04721 whole entry, looked up, canonical isoform): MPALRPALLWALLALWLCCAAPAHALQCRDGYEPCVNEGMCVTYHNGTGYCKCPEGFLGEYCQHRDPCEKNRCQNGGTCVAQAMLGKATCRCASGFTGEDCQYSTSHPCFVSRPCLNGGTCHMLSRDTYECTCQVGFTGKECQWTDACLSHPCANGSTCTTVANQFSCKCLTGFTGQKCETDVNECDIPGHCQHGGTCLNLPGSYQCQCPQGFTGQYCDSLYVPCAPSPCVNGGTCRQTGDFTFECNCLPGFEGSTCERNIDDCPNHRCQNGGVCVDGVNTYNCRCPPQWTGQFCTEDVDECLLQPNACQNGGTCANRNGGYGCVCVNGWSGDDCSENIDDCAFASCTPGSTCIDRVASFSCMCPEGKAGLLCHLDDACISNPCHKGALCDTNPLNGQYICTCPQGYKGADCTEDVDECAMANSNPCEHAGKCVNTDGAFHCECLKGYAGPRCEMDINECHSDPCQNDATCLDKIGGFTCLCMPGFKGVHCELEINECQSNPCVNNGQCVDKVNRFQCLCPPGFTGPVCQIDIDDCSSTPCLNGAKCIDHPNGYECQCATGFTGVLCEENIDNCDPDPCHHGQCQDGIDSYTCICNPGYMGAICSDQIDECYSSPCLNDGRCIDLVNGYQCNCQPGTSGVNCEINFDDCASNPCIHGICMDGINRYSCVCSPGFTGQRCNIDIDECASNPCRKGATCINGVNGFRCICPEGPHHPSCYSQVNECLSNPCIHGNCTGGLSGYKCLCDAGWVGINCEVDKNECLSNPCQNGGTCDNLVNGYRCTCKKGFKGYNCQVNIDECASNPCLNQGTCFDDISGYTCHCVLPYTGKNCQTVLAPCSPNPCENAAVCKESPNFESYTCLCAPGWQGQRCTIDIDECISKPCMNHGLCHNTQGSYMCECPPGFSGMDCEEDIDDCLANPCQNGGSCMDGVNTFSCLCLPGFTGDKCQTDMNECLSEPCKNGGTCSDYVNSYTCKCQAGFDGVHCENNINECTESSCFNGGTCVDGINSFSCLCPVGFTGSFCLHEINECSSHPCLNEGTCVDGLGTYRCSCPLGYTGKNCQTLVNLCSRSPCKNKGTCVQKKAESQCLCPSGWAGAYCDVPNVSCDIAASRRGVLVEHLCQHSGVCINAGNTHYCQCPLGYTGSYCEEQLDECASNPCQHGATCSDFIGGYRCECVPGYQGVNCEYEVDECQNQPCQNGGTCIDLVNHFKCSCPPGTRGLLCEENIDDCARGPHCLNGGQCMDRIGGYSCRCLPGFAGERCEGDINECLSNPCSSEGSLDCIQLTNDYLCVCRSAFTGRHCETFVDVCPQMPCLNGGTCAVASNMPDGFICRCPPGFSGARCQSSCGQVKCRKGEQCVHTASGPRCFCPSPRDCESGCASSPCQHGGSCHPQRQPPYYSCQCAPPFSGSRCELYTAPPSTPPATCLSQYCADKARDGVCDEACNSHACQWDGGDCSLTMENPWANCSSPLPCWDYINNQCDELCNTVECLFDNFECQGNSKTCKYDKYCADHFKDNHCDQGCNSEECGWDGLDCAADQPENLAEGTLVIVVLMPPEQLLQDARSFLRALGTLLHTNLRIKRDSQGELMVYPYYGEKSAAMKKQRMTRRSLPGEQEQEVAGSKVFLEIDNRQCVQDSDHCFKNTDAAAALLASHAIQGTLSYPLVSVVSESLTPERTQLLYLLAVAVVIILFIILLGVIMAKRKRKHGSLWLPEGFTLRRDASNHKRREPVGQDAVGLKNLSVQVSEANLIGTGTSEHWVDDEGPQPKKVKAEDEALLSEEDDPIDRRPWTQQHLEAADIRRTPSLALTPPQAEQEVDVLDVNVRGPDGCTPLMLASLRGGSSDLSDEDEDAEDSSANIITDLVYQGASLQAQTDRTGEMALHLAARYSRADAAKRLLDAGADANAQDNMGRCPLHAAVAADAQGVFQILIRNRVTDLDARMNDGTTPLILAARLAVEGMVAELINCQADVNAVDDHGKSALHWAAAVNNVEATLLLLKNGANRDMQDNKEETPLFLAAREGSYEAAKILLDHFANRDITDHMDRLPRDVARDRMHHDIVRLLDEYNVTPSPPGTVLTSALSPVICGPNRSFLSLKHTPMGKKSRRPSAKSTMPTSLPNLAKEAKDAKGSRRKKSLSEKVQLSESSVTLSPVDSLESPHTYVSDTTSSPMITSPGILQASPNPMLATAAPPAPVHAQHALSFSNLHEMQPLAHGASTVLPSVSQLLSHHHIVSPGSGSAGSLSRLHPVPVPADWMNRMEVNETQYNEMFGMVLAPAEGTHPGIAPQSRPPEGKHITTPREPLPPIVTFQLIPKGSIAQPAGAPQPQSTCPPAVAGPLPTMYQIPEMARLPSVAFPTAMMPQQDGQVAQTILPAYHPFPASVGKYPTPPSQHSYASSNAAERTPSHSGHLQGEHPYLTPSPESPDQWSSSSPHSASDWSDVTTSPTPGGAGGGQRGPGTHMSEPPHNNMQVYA
# Torsin-1A-interacting protein 2 (Homo sapiens), sequence (Q8NFQ8 whole entry, looked up): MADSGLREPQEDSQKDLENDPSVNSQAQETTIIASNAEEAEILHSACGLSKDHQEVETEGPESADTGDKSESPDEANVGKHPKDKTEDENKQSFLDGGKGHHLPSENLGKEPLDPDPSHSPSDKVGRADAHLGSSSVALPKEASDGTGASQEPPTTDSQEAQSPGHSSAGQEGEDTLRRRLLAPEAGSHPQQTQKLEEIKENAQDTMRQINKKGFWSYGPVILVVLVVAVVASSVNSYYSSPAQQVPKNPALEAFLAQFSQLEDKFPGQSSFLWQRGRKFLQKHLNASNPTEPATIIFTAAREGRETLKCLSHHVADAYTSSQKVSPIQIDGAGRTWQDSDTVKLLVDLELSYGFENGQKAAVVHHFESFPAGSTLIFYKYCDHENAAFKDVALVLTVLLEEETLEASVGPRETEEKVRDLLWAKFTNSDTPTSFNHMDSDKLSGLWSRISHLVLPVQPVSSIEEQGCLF
# Pro-neuregulin-1, membrane-bound isoform (Homo sapiens), sequence (Q02297 whole entry, looked up, the tested form may be a part, canonical isoform): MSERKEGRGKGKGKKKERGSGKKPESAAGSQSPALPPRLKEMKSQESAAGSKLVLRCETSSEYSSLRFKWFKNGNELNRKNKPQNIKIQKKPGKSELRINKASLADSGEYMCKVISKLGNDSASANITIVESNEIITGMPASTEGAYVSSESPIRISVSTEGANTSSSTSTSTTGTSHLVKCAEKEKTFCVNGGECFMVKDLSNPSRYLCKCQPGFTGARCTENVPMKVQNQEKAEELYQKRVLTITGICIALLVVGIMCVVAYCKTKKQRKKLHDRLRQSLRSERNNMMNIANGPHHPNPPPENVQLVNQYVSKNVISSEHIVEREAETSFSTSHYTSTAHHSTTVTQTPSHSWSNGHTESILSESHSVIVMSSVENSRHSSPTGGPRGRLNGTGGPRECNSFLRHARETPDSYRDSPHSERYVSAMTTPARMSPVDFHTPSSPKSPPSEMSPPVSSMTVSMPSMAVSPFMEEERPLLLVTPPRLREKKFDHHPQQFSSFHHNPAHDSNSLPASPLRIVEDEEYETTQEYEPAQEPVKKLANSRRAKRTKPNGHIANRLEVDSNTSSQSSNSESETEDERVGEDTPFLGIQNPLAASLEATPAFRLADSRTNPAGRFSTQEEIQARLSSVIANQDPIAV
SMILES,composite z-score [1],composite z-score [2],composite z-score [3],composite z-score [4],composite z-score [5],composite z-score [6],composite z-score [7],z-score [8],composite z-score [9],composite z-score [10],composite z-score [11],z-score [12],z-score [13],z-score [14],composite z-score [15],z-score [16],composite z-score [17],composite z-score [18],composite z-score [19],composite z-score [20]
COc1ccccc1CN1C(=O)c2ccccc2[C@@H](C(=O)NCCN2CCOCC2)[C@@H]1c1ccc(CO)cc1,0.109,-0.267,-0.0999,0.539,0.159,1.01,1.47,-2.69 (inactive),-0.2,-0.169,0.663,-0.884 (inactive),0.067 (inactive),-0.805 (inactive),3.32,0.339 (inactive),-0.0948,0.025,0.209,-0.156
CCCCCCc1nc(CCCc2cc3c(c(CCCCCC)n2)[Si](C(C)C)(C(C)C)OC3)cc2c1[Si](C(C)C)(C(C)C)OC2,-0.0039,0.0271,-0.149,-0.408,-0.955,-0.247,-0.774,0.521 (inactive),-0.344,0.0274,-0.41,-0.506 (inactive),-2.38 (inactive),0.256 (inactive),-0.134,-0.3 (inactive),-0.208,0.257,-0.58,-0.287
CCN(CC)c1ccc(N2CC=CC34O[C@@H]5/C=C\CCCOC(=O)C5[C@H]3C(=O)N(C(CO)C(C)C)[C@@H]4C2=O)cc1 (stereo not given in full),0.0964,-1.2,-0.159,-0.381,-0.686,1.78,0.897,0.455 (inactive),-0.406,0.0142,0.0395,0.803 (inactive),-0.193 (inactive),-0.0204 (inactive),2.03,-0.309 (inactive),-0.168,-0.708,-0.0981,-0.198
CC(=O)NCCCC[C@@H]1NC(=O)[C@@H]2C[C@H](C(=O)NCCCCCCNC(=O)CS)[C@H](c3ccc(O)cc3)N2C1=O,0.219,0.463,-0.0985,-0.1,-0.498,1.49,1.27,1.5 (inactive),-0.715,-0.0645,1.5,0.372 (inactive),-0.804 (inactive),0.778 (inactive),1.46,-0.581 (inactive),-0.103,0.171,0.0726,-0.142
C=CCNC(=O)[C@H]1[C@@H]2C(=O)O[C@@H](c3ccccc3)[C@@H](c3ccccc3)N2[C@@H](c2ccc(O)cc2)[C@]12C(=O)N(C(=O)OCCOC)c1ccc(C#CCCO)cc12,0.174,1.93,-0.154,0.932,0.0576,1.33,1.32,-4.26 (inactive),-0.0024,-0.0618,1.58,1.16 (inactive),-0.47 (inactive),0.804 (inactive),2.97,1.07 (inactive),-0.0916,-0.176,-0.15,-0.0163
NC(=O)NCC#Cc1ccc2c(c1)[C@]1(C(=O)N2)[C@H](C(=O)N2CCCCCCC2)[C@H]2C(=O)O[C@H](c3ccccc3)[C@H](c3ccccc3)N2[C@@H]1c1ccc(OCCO)cc1,3.14,0.756,0.326,0.904,0.481,0.463,0.292,0.832 (inactive),3.05,3.7,1.43,1.65 (inactive),0.562 (inactive),4.58 (inactive),2.06,-0.219 (inactive),1.63,1.47,1.02,0.864
CN1C=C(C(=O)OCCS(C)(=O)=O)C(C(=O)OCCS(C)(=O)=O)=CC(CCCO)=CC1C1CC1 (stereo not given),-0.135,0.0461,-0.128,0.427,0.213,1.04,1.25,-0.483 (inactive),-0.0228,-0.0618,0.0371,-0.298 (inactive),-0.0029 (inactive),-0.692 (inactive),0.826,0.731 (inactive),-0.145,0.332,0.574,-0.068
O=c1cccc(C=Cc2ccccc2)o1,0.236,-0.609,-0.144,-0.0239,-1.03,-0.458,-0.0882,0.242 (inactive),-0.369,-0.0994,-0.127,-0.411 (inactive),-1.06 (inactive),1.14 (inactive),-0.756,0.573 (inactive),-0.214,0.104,-1.13,-0.142
COCCOC(=O)N1C(=O)[C@@]2(c3cc(C#CCC(C(=O)OC)C(=O)OC)ccc31)[C@H](C(=O)N1CCCCCCC1)[C@H]1C(=O)O[C@H](c3ccccc3)[C@H](c3ccccc3)N1[C@@H]2c1ccc(OCCO)cc1,3.71,1.81,0.755,0.833,1.32,2.11,1.36,0.109 (inactive),3.4,2.72,1.54,1.47 (inactive),0.168 (inactive),2.66 (inactive),4.11,0.275 (inactive),1.66,2.02,1.05,1.26
CC(C)(C)OC(=O)CC[C@]1(C(=O)N2CCCCC2)N=C(c2ccc(OCCCO)cc2)O[C@H]1c1ccccc1N=[N+]=[N-],1.14,0.933,-0.0328,0.877,1.32,1.42,1.3,-0.275 (inactive),1.24,0.0818,1.54,0.589 (inactive),0.402 (inactive),0.73 (inactive),3.05,1.62 (inactive),0.292,1.21,1.01,0.872
